ChEMBL document CHEMBL1201862, “PubChem BioAssay data set” (2004)
The whole screen tested about 53,000 sequences, of which about 4,900 (9.2%) were called active. Rule as the data show it: active = GI50 up to about 1.1 µM and inactive = higher. The full list was thinned out, with actives kept by preference. Potency and affinity values are given separately.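 Assay format: 96-well plates, 48-hour exposure. At the GI50, growth is halved.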

The substances below were run on NCI-H522 (assay: NCI tumour cell line growth inhibition, 48 h).

Substance	GI50
MERCURIC CHLORIDE, CHEMBL1374360	0.518 µM
DICHLORODIPHENYLSTANNANE, CHEMBL1088185	1 µM
DIBUTYLDICHLOROSTANNANE, CHEMBL1088184	0.13 µM
